Experimental data reported in ChEMBL document CHEMBL4513216, “Probing the Open Global Health Chemical Diversity Library for Multistage-Active Starting Points for Next-Generation Antimalarials” (ACS Infect Dis, 2020).
The whole screen tested about 69,000 compounds, of which about 8,600 (12%) showed an effect of 50% or more. For the sample, strong results were picked, then their nearest neighbours and some compounds at random.

Each compound was assayed on Plasmodium berghei (assay: Screen against P. berghei liver stage (PbLuc), transformed with Luciferase, at 10uM). Details: tested at 10 uM.
Assay type: functional, HepG2

Row | Compound | INHIBITION
1 | COc1ccc(OCc2cc(C(=O)N3C[C@@H](C)O[C@@H](C)C3)n[nH]2)c(Cl)c1 | 44.2%
2 | COCCN1CCC(CN(CC2CCCO2)C(=O)Cc2cccs2)CC1 (configuration not stated) | 4.35%
3 | Cc1ccc(CNC(=O)CN2CCN(CCO)CC2)s1 | 5.64%
4 | COCCN(Cc1ccc(F)cc1Cl)C(=O)c1ccncc1 | 21%
5 | Cc1nc(CN2CCO[C@H]3[C@@H](OCc4cccnc4)CC[C@@H]32)cs1 | 14.6%
6 | C[C@H]1CN(c2ccccn2)C[C@@]12CCN(Cc1cccnc1)C2=O | 48.4%
7 | OC(CNCCn1cccn1)c1cccc(Br)c1 (configuration not stated) | 11.2%
8 | Cc1cccc(NC2CCN(C(=O)Nc3ccncc3)CC2)n1 | 16.8%
9 | Cc1cc(CN2CC[C@H]3C[C@H](C(=O)N(C)C)O[C@@H]3C2)no1 | 23.9%
10 | CC(C)OCCCN(CC(=O)N1CCNCC1)C(=O)c1ccc(F)cc1 | 55.7%
11 | CC(=O)N(C)Cc1cccc(NC(=O)N(C)CCc2cccs2)c1 | -6.34%
12 | Cc1cnn(C2CN(CC(=O)N(C)Cc3cccs3)C2)c1 | 52.2%
13 | CC(C)=CCCC1(C)C=Cc2c(cc(C)n(CC(=O)O)c2=O)O1 (configuration not stated) | 18.3%
14 | Cc1cnn(C2CN(Cc3nc(-c4ccccn4)no3)C2)c1 | 51.1%
15 | Cc1c(F)cc(C(=O)O)cc1S(=O)(=O)Nc1ccc(C#N)cc1 | 14.55%
16 | COc1ccccc1C(=O)Nc1ccc(OC2CCN(C)CC2)cc1 | -25.6%
17 | COCCN1CCC(CN(C)c2nc3c(s2)c(C)nn3C)CC1 | 64.4%
18 | CCOCC1CCCN(C(=O)NCc2cn3c(C)cccc3n2)C1 (configuration not stated) | 21.6%
19 | O=C(NCCc1noc(C2CCCO2)n1)c1cn2ccsc2n1 (configuration not stated) | 39.9%
20 | Cc1nc(CNC(=O)Nc2cc(F)ccc2N2CCN(C)CC2)no1 | 52.7%
21 | COc1cccc(CC(=O)N2CCCN(c3ccnc(C)c3)CC2)c1 | -1.25%
22 | CC(Cn1cccn1)NCc1nc(-c2cccnc2)no1 (configuration not stated) | 86.8%
23 | NC(=O)C(NC(=O)CCc1ccc(Cl)s1)c1ccccc1 (configuration not stated) | -19.7%
24 | COC(=O)C(NC(=O)c1ccc(C)cc1C)c1cccnc1 (configuration not stated) | 42.4%

Row | Compound | INHIBITION
25 | CSC1(CNC(=O)NC(C)Cc2cccc(F)c2)CCOCC1 (configuration not stated) | -12.5%
26 | COc1ccc(C(C)(C)C)cc1CN1CCn2c(CO)nnc2C1 | 48.4%
27 | C[C@@H]1CN(C(=O)C2CCOCC2)C[C@]12CCN(c1cccnc1)C2=O | 18.5%
28 | CC(C)C1CN(S(=O)(=O)N(C)C)CCCN1Cc1ccc(F)cc1 (configuration not stated) | 12.8%
29 | CN(C(=O)C1CCN(Cc2cnc3ccccn23)CC1)c1ccccc1 | 58.2%
30 | Cn1cc(C2CCCN2C(=O)CCn2c(=O)oc3ccccc32)cn1 (configuration not stated) | -13.7%
31 | CN(C)CCN(Cc1ccccn1)C(=O)Nc1cccc(F)c1 | 18.9%
32 | Cc1nc(CCN)cc(N2CCC(O)(c3ccccc3)C2)n1 (configuration not stated) | 7.1%
33 | CC(=O)Nc1nc2c(s1)C1(CCN(C)CC1)Nc1ccccc1S2 | 10%
34 | Cn1cccc1C(=O)NC1(C(=O)NCC2CC2)CCCC1 | 8.38%
35 | O=C(CCc1ccccc1)NCC1CCN(Cc2ccsc2)CC1 | -11.8%
36 | c1ccc(OC[C@@H]2CCC[C@@]23CNCCO3)nc1 | 31.3%
37 | O=C1N(Cc2ccc(F)cc2)CCCC12CCN(C1CCSCC1)C2 (configuration not stated) | 33.3%
38 | CCCn1ncc(C(=O)N2CCCC(OCc3ccccn3)C2)c1C (configuration not stated) | -38.6%
39 | CC1CN(Cc2ccc(-n3cccn3)cc2)CCO1 (configuration not stated) | -15.5%
40 | CC(Nc1cccc2c1OCCO2)C(=O)Nc1ccc(Cl)cc1 (configuration not stated) | -10.3%
41 | Nc1nc(CCNc2ncnc3c2CCN(C(=O)C2CC2)C3)cs1 | -66.7%
42 | CC(=O)NCCC(=O)NCC1(c2c(F)cccc2F)CCCC1 | 24.2%
43 | CC(C)n1cnnc1CN(C)C(=O)CCn1cnc2ccccc2c1=O | -17.6%
44 | Cc1nnc(NCc2cccnc2OCC(F)(F)F)c(C#N)c1C | -0.18%
45 | O=C(CCc1cc(O)no1)N1CCC(Cc2ccc(F)cc2)CC1 | -3.12%
46 | Cn1cc(CNCCNc2ncc(Cl)cc2Cl)cn1 | -14.5%
47 | COc1cc(N2CC[C@@H]3O[C@@H](C(=O)NC(C)C)C[C@@H]32)ncn1 | -4.32%
48 | Cc1nc(N2CC[C@@H](NC(=O)c3cnccn3)[C@H](O)C2)c2ccsc2n1 | 85.1%

Row | Compound | INHIBITION
49 | CC(=O)N1CCC(Oc2ccc(C#N)cn2)CC1 | -43.5%
50 | CCC[C@@H]1CN(Cc2ccccc2C#N)C[C@H]1NC(C)=O | 17.5%
51 | CSCc1cccc(S(=O)(=O)N2CCC(C)CC2)c1 | 32.4%
52 | O=C(Nc1cccc(OCc2ccc(F)cc2)c1)C1COCCO1 (configuration not stated) | 10.3%
53 | CCc1ncc(C(=O)N2CCCN(C3CCCC3)CC2)cn1 | 43.6%
54 | COC(=O)c1ccccc1NS(=O)(=O)c1c(C)nn(C)c1C | -7.93%
55 | CC(C)c1nnc(NC(=O)NCc2cccnc2NCCN(C)C)s1 | 25.7%
56 | CCn1cc(CNCCNc2ncc(Cl)cc2Cl)cn1 | 15.7%
57 | Cc1nnc(NC(=O)NCC(C)N2CCOCC2)s1 (configuration not stated) | 2.05%
58 | CCC(C(=O)N(Cc1ccccn1)C1CCCCC1)n1cccn1 (configuration not stated) | 72.1%
59 | Cc1nc2c(c(NC(C)C)n1)CCN(Cc1cccnc1)CC2 | 49.7%
60 | COc1cc(NCC(c2ccccn2)N2CCOCC2)ncn1 (configuration not stated) | 6.26%
61 | O=C(NCCc1coc(-c2ccc(F)cc2)n1)NCC1CCOC1 (configuration not stated) | 13.8%
62 | CSc1ccc(C(=O)N2CC(=O)N(CC(C)(C)C)CC(O)C2)cc1 (configuration not stated) | 37.4%
63 | COC(=O)C(CNC(=O)Nc1cn[nH]c1)Cc1cccc(C)c1 (configuration not stated) | 11.9%
64 | O=C(Cc1ccsc1)N1C[C@@H]2C[C@@H](c3nnc(C4CC4)o3)O[C@@H]2C1 | 61.8%
65 | Cc1nc(CN(C)C2CCCN(c3cccnn3)C2)oc1C (configuration not stated) | -21.8%
66 | CCS(=O)(=O)N1CCC2(CCC2NC(=O)c2ccn(C)c2)CC1 (configuration not stated) | 8.53%
67 | O=C(NCC1(N2CCOCC2)CCSC1)Nc1ccc(F)cc1 (configuration not stated) | 23.5%
68 | NCc1ccc(Oc2ccc(F)c(F)c2)cc1C(F)(F)F | 26.1%
69 | CCN1C(=O)CCC12CCN(S(=O)(=O)c1ccccc1)CC2 | -2.35%
70 | CNC(=O)CN1CCOCC2(CCCN(CCc3ccccc3)C2)C1 (configuration not stated) | 43.2%
71 | CCNC(=O)[C@@H]1C[C@@H](NC(=O)Cc2ccccn2)CN1CCCSC | 41.8%
72 | Cc1csc(C2CCCCN2C(=O)c2cc(C)n(C)n2)n1 (configuration not stated) | 17.5%

Row | Compound | INHIBITION
73 | COC(=O)NCc1cc2n(n1)CCCN(C(C)=O)C2 | 9.3%
74 | CC(=O)Nc1nc(C(=O)N2CCCC2c2ccc(Br)cc2)cs1 (configuration not stated) | 26.4%
75 | Cc1cc(-c2ccc(C(=O)O)cc2)nc(C2CCN(C(C)C)CC2)n1 | 2.71%
76 | CCN(Cc1ccncc1)C1CCCN(C/C=C/c2ccc(F)cc2)C1 (configuration not stated) | 55.9%
77 | O=C(C1CCCCO1)N1CCc2ncnc(NCCO)c2CC1 (configuration not stated) | 25.8%
78 | CCn1cc(CN2CCc3nc(N4CCOCC4)nc(O)c3CC2)cn1 | 29.6%
79 | NC(=O)NC(=O)CCn1ccc(-c2ccc(F)cc2)n1 | 16.2%
80 | O=C(CC1CCN(CCc2ccccc2)CC1)N1CCCOCC1 | 33.2%
81 | CCOc1ccc(CN[C@@H]2COC[C@H]2c2ccc(F)cc2)cc1 | -16%
82 | CN(C)C(=O)c1ccc2c(c1)nc(N1CC[C@H](O)C1)n2C | 51.8%
83 | CCN(CC1CCCO1)C(=O)Nc1cccc(N2CCOCC2)c1 (configuration not stated) | 54.4%
84 | CC(NCc1cnc(N2CCOCC2)nc1)c1ccc(Cl)s1 (configuration not stated) | 51.8%
85 | CC(=O)NCC(=O)N1CCn2cc(CN(C)Cc3ccco3)nc2C1 | 42.5%
86 | Cn1cc(CN2C[C@@H](NC(=O)c3cscn3)[C@H]3OCCC[C@H]32)cn1 | -4.88%
87 | CCc1nc(-c2ccc(NC(=O)N3CCCC3)cc2)no1 | -81%
88 | COc1ccccc1N1CCC(CNS(=O)(=O)c2cccc(C#N)c2)C1 (configuration not stated) | -4.94%
89 | c1ccc(-n2cc(CNCC3CCCN3c3cccnn3)nn2)cc1 (configuration not stated) | 18.2%
90 | CCN1C[C@H]2CCN(C(=O)Cc3cccc(OC)c3)CC[C@H]2S1(=O)=O | 52.4%
91 | CCc1nsc(N2CCCN(C(=O)COc3ccccc3)CC2)n1 | 53.8%
92 | Cc1c(NC(C)C(C)C)cccc1C(=O)NCc1cnn(C)c1 (configuration not stated) | 29.3%
93 | COc1ccc(OCC(=O)NS(=O)(=O)c2ccc(Br)s2)cc1 | 60.9%
94 | Cc1nccc(N[C@H]2CN(C(=O)C3(C#N)CCOCC3)C[C@@H]2C(C)C)n1 | -5.1%
95 | COc1ccc(C[C@H]2CN(C3CCOCC3)CC[C@@H]2OCC2CC2)cc1 | 29.7%
96 | CN(CC1Cc2ccccc2CN1C)C(=O)CSc1nccn1C (configuration not stated) | 40.9%

Row | Compound | INHIBITION
97 | CCOC(=O)c1n[nH]cc1-c1cncn1CCn1nc(C)c(C)c1C | 12.3%
98 | OCc1cc2ccccc2nc1NCC1CCN(CC(F)(F)F)C1 (configuration not stated) | 63.8%
99 | NC(=O)c1cc(C2CCCN(C(=O)CCc3ccncc3)C2)n[nH]1 (configuration not stated) | -51.5%
100 | COCCS(=O)(=O)Nc1ccc(-n2cncn2)c(F)c1 | 56.5%
101 | CCC(CO)N(Cc1cccc(-n2cccn2)c1)Cc1cccs1 (configuration not stated) | 53.2%
102 | C[C@H](NC(=O)N1CCC(Cc2ccccc2)CC1)C(=O)O | 27.5%
103 | COc1ccccc1OCCC(=O)NC1CCc2nc(C)cn2C1 (configuration not stated) | 34.6%
104 | COCCO[C@H]1CCN(Cc2cnn(C)c2)[C@H]1Cc1cccnc1 | 9.51%
105 | N[C@@H]1CCC[C@@H](Oc2ccc(F)cc2Oc2cccc(F)c2)[C@@H]1O | 23.2%
106 | O=C1COC2(CCN(C(=O)c3ccoc3)CC2)CN1Cc1cccnc1 | 0.112%
107 | Cc1ccn2ncc(C(=O)N3CCCC(n4cccn4)C3)c2n1 (configuration not stated) | 50.5%
108 | Cc1nn(C)c2c(=O)n(C(C)C)c(NCCc3ccccc3)nc12 | 87.2%
109 | CN(Cc1ccco1)Cc1ccccc1CNC(=O)c1ccc[nH]1 | 30.1%
110 | COc1ccccc1-n1cc(C(=O)NCCn2nc(C)nc2C)cn1 | 32.8%
111 | CN1CCN(C(=O)CCCc2ccccc2)CC(O)(Cn2cccn2)C1 (configuration not stated) | 26.65%
112 | CS(=O)(=O)N1CC[C@]2(O)CCN(c3cc(C#N)ccn3)C[C@@H]2C1 | 52.2%
113 | Cn1ccnc1CN1CCCCC1Cn1cccn1 (configuration not stated) | 59.7%
114 | O=C(NCCC(=O)N1CCCc2ccccc21)c1ccc(F)cc1F | 11.6%
115 | Cc1ccc(OCC2CCCN(C(=O)Cn3ccccc3=O)C2)cc1 (configuration not stated) | 18.5%
116 | CCN(Cc1c(F)cccc1F)Cn1nc(C)c2c(C)onc2c1=O | 12.7%
117 | O=C(NCCc1cccs1)[C@H]1CO[C@H]2CCN(C3CCC3)C[C@H]2C1 | 62%
